We go through 13 compounds from PubChem BioAssay (Tox21).

Where “and” joins values, the source holds several entries; their conditions need not be identical. Identical values can stand only once. Records with an inconclusive call do not appear. Where a structure was tested more than once in an assay, its records may differ in their call. Calls of active or inactive are those of the source. Unless noted, the call rests on the fitted dose curve; in most records, active means well fitted curve in the direction sought with a large enough effect in the repeat runs; inconclusive means weak or mixed curves; inactive means no such curve, though single readings can be large; an effect the other way counts as inactive or inconclusive.

Assay [1] is described as follows: qHTS assay to identify small molecule agonists of the peroxisome proliferator-activated receptor delta (PPARd) signaling pathway - cell viability counter screen (AID 743211). Further: nearly all actives have a fitted effect of over 55% in size. A digest of the protocol:
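PPARd-bla HEK293H cells (3000/well) were pre-incubated 5 h at 37 C, then exposed to compound for 17 h at 37 C. After 2 h with LiveBLAzer substrate, CellTiter-Glo was added to the same wells; luminescence read after 30 min at room temperature.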

A short description of assay [2]: qHTS assay to identify small molecule antagonists of the peroxisome proliferator-activated receptor delta (PPARd) signaling pathway - cell viability counter screen (AID 743213). Further: nearly all actives have a fitted effect of over 50% in size. Summed up:
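PPARd-bla HEK293H cells (3000/well) got compound plus 300 nM L165041 agonist for 17 h at 37 C. Viability in the same wells came from CellTiter-Glo luminescence after 30 min at room temperature.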
On the technique in general: Quantitative high-throughput screening tests each substance at several concentrations.

Assay [3] can be described thus: qHTS assay to identify small molecule agonists of the farnesoid-X-receptor (FXR) signaling pathway - cell viability counter screen (AID 743218). Further: nearly all actives have a fitted effect of over 45% in size. A digest of the protocol:
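Cytotoxicity counter-screen run in parallel, same wells: FXR-UAS-bla HEK 293T cells dosed 16 h at 37 C, viability read by CellTiter-Glo luminescence after 30 min at room temperature.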

A short description of assay [4]: qHTS assay to identify small molecule antagonists of the farnesoid-X-receptor (FXR) signaling pathway - cell viability counter screen (AID 743221; active means well fitted cell-killing curve with a large enough effect in the repeat runs, not every such curve was filed as active; further: nearly all actives have a fitted effect of over 50% in size). A digest of the protocol: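 GeneBLAzer FXR-UAS-bla HEK 293T cells, compound plus chenodeoxycholic acid (50 uM final), 16 h at 37 C. CellTiter-Glo added to the same wells after the beta-lactamase read; luminescence read after 30 min at room temperature as viability.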

In assay [5] the target is Vitamin D3 receptor (Homo sapiens) (UniProt P11473). The assay can be described thus: qHTS assay to identify small molecule agonists of the vitamin D receptor (VDR) signaling pathway (AID 743222; calls by dose curve). A digest of the protocol:
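Quantitative HTS agonist-mode screen: compounds in DMSO were pin-transferred onto VDR-bla cells and incubated 16 h at 37C, 5% CO2. Reporter activity was detected with LiveBLAzer B/G FRET substrate after 2 h at room temperature.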

Assay [6] shares this target. As to the kind of experiment: qHTS assay to identify small molecule antagonists of the vitamin D receptor (VDR) signaling pathway (AID 743223; active means well fitted inhibition curve with a large enough effect in the signal ratio in the repeat runs, not every such curve was filed as active; the % refers to the signal ratio). Summed up: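 VDR-bla cells were treated with compound plus 3 nM final 1alpha,25-dihydroxyvitamin D3 for 16 h at 37C. Beta-lactamase reporter read by B/G FRET substrate fluorescence after 2 h at room temperature. qHTS format.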

Assay [7] is described as follows: qHTS assay to identify small molecule agonists of the vitamin D receptor (VDR) signaling pathway - cell viability counter screen (AID 743224). Further: series mostly up to about 63 µM; nearly all actives have a fitted effect of over 50% in size. A digest of the protocol:
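Viability is measured in the same wells as the VDR-bla reporter assay: after 16 h compound treatment and 2 h substrate loading, CellTiter-Glo is added and luminescence read 30 min later.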

The nature of assay [8]: qHTS assay to identify small molecule agonists of the NFkB signaling pathway - cell viability counter screen (AID 1159515; calls by dose curve; further: series mostly up to about 61 µM; nearly all actives have a fitted effect of over 55% in size). Summed up: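 Multiplexed viability readout: after the 5 hr compound exposure and 1.5 hr FRET substrate step, CellTiter-Glo reagent went into the same NFkB-bla ME-180 wells; ATP luminescence was measured after 30 min at room temperature.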
Assay [9] can be described thus: qHTS assay to identify small molecule agonists of the endoplasmic reticulum stress response signaling pathway (AID 1159516; active means well fitted activation curve with a large enough effect in the signal ratio in the repeat runs, not every such curve was filed as active; the % refers to the signal ratio). Summed up:
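Tox21 10K library screened in quantitative HTS format on ESRE-bla HeLa cells, a beta-lactamase reporter under ER stress response element control; 5 hr treatment, FRET read.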

The nature of assay [10]: qHTS assay to identify small molecule agonists of the endoplasmic reticulum stress response signaling pathway - cell viability counter screen (AID 1159517; calls by dose curve; further: series mostly up to about 61 µM; nearly all actives have a fitted effect of over 50% in size). Summed up: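 Luminescence readout: CellTiter-Glo, 30 min RT, same wells as the ESRE-bla reporter read. HeLa ESRE-bla, 1,500 cells/well, o/n 37 C; cpd 5 hr 37 C/5% CO2.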
Assay [11] is described as follows: qHTS assay to identify small molecule antagonists of the retinoid-related orphan receptor gamma (ROR-gamma) signaling pathway - cell viability counter screen (AID 1159520). Further: nearly all actives have a fitted effect of over 50% in size. A digest of the protocol:
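Tet-on ROR gamma CHO cells (1,000/well) were plated 4 hr, given compounds in DMSO for 2 hr at 37 C, then induced with 1 uM final doxycycline for 16 hr. Viability was read as ATP by CellTiter-Glo luminescence after 30 min.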

The target of assay [12] is Nuclear receptor ROR-gamma (Homo sapiens) (UniProt P51449). As to the kind of experiment: qHTS assay to identify small molecule antagonists of the retinoid-related orphan receptor gamma (ROR-gamma) signaling pathway (AID 1159521; further: nearly all actives have a fitted effect of over 50% in size; further: potency means the concentration at half of the fitted maximal effect). A digest of the protocol:
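Tet-on ROR-gamma CHO cells with ROR response element-luciferase reporter; compounds added 2 hr before 1 uM doxycycline induction, then 16 hr at 37 C. Antagonism scored as decreased ONE-Glo luminescence.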

The nature of assay [13]: qHTS assay to identify small molecule agonists of the AP-1 signaling pathway - cell viability counter screen (AID 1159525; calls by dose curve; further: nearly all actives have a fitted effect of over 55% in size). A digest of the protocol:
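ME-180 AP-1-bla, 2500 cells/well, Opti-MEM + 0.5% dialyzed FBS; overnight 37 °C; cpd 15-pt titration, 5 h 37 °C; CellTiter-Glo 30 min RT; luminescence read; normalised to TOAB and DMSO controls.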

The nature of assay [14]: qHTS assay to identify small molecule agonists of the AP-1 signaling pathway (AID 1159526; calls by dose curve).
The target of assay [15] is Peroxisome proliferator-activated receptor delta (Homo sapiens) (UniProt Q03181). As to the kind of experiment: qHTS assay to identify small molecule agonists of the peroxisome proliferator-activated receptor delta (PPARd) signaling pathway (AID 743212; calls by dose curve). Summed up:
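GeneBLAzer PPARd UAS-bla HEK293H cells (beta-lactamase reporter under UAS control), plated and rested 5 h at 37 C, then exposed to compounds in DMSO at 37 C; LiveBLAzer B/G FRET substrate added, 2 h room temperature, fluorescence read.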

The target is the same in assay [16]. The assay can be described thus: qHTS assay to identify small molecule antagonists of the peroxisome proliferator-activated receptor delta (PPARd) signaling pathway (AID 743215; active means well fitted inhibition curve with a large enough effect in the signal ratio in the repeat runs, not every such curve was filed as active; the % refers to the signal ratio;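 further: cells stimulated with agonist L165041 at 300 nM final during compound exposure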; further: potency means the concentration at half of the fitted maximal effect). Summed up: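 Inhibition of L165041-driven (300 nM final) PPARd signaling is scored in HEK293H UAS-bla cells. Exposure lasts 17 h at 37 C; beta-lactamase activity is then read by FRET substrate fluorescence after 2 h at room temperature.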

Assay [17] is described as follows: qHTS assay to identify small molecule antagonists of the vitamin D receptor (VDR) signaling pathway - cell viability counter screen (AID 743225). Further: nearly all actives have a fitted effect of over 50% in size. A digest of the protocol:
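VDR-UAS-bla HEK 293T cells were plated and incubated 4 h at 37C, then dosed with compound plus 3 nM (final) 1-alpha,25-dihydroxyvitamin D3 for 16 h. After the 2 h beta-lactamase read, viability in the same wells was read as CellTiter-Glo luminescence after 30 min at room temperature.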

The target of assay [18] is Bile acid receptor (Homo sapiens) (UniProt Q96RI1). As to the kind of experiment: qHTS assay to identify small molecule antagonists of the farnesoid-X-receptor (FXR) signaling pathway (AID 743217; active means well fitted inhibition curve with a large enough effect in the signal ratio in the repeat runs, not every such curve was filed as active; the % refers to the signal ratio; further: potency means the concentration at half of the fitted maximal effect). Summed up:
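Antagonist mode against 50 uM (final) chenodeoxycholic acid stimulation in FXR-bla HEK 293T cells, 16 h at 37 °C. Inhibition detected as reduced beta-lactamase activity via LiveBLAzer B/G FRET fluorescence after 2 h at room temperature.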

For assay [19] the target is unchanged. As to the kind of experiment: qHTS assay to identify small molecule agonists of the farnesoid-X-receptor (FXR) signaling pathway (AID 743220; active means well fitted activation curve with a large enough effect in the signal ratio in the repeat runs, not every such curve was filed as active; the % refers to the signal ratio). Summed up:
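Beta-lactamase reporter under UAS control in GeneBLAzer FXR HEK 293T cells (5000/well) measured with LiveBLAzer FRET substrate after 2 h at room temperature. Compound exposure lasted 16 h at 37C.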

Sequence of Peroxisome proliferator-activated receptor delta (Homo sapiens) (Q03181 whole entry, looked up): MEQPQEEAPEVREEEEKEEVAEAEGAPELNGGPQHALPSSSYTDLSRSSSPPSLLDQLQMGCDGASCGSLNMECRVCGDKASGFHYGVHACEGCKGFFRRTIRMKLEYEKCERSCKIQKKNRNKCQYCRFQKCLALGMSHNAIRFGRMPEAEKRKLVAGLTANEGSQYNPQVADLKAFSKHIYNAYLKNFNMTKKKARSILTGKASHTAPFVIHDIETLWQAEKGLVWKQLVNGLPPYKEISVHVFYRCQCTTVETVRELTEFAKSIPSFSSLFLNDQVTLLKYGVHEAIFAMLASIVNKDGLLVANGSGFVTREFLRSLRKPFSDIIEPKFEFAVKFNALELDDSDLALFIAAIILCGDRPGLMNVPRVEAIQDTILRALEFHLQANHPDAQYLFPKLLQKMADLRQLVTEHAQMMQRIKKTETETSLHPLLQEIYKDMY
Sequence of Vitamin D3 receptor (Homo sapiens) (P11473 whole entry, looked up): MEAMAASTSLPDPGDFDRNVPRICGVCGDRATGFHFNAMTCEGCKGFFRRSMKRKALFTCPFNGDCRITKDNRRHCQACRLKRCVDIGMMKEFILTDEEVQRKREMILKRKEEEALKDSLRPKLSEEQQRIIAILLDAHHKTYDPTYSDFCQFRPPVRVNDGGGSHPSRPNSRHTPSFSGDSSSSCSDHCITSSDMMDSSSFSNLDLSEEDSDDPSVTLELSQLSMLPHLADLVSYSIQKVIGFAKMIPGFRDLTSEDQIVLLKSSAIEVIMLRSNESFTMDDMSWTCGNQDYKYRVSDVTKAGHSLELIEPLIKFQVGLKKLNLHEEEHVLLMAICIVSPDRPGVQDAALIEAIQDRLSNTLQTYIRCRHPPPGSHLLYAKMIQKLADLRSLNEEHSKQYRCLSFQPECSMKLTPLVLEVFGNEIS
Sequence of Bile acid receptor (Homo sapiens) (Q96RI1 whole entry, looked up): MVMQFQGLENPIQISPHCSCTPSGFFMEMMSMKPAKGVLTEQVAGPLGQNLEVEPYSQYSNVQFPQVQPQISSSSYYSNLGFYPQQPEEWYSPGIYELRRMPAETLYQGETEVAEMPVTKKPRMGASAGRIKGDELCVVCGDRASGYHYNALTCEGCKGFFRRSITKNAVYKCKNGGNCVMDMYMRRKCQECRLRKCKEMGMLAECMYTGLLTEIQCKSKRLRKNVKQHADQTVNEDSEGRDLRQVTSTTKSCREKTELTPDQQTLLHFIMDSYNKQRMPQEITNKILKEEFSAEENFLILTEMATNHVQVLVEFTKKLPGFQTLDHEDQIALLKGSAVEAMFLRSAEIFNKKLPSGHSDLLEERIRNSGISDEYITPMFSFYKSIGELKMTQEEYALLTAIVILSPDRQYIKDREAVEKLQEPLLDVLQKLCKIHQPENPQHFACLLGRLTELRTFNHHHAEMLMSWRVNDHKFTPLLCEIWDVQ

For the compound `c1ccc(N=Nc2ccccc2)cc1`, the Potency result in assay [1], in assay [2], in assay [3], in assay [4], in assay [7] and in assay [8] was “inactive” throughout. Besides, the Potency result in assay [10], in assay [11], in assay [12] and in [13] was “inactive” each time. For the same compound, the compound was called inactive in [5], in assay [6], in assay [9] and in assay [14].

Take `NNC(=S)NN`: the Potency entry in assay [15], in [2], in assay [16], in [4], in assay [7] and in assay [17] was “inactive” throughout. The Potency entry in [8], in [10], in [11] and in assay [13] was “inactive” each time. Also, the call in assay [5], in assay [6] and in [9] was inactive. The Potency in assay [12] is 56 µM (active).

`CCCCN(CC)c1c([N+](=O)[O-])cc(C(F)(F)F)cc1[N+](=O)[O-]`: the Potency result in [1], in assay [15], in assay [2], in [16], in assay [3] and in assay [4] was “inactive” throughout. The Potency result in [7], in assay [17], in assay [8], in assay [10], in [11] and in [12] was “inactive” each time. Besides, the Potency entry in [13] was “inactive”. The compound was called inactive in assay [5], in [6] and in assay [14].

Take `CCc1cccc(CC)c1N(COC)C(=O)CCl`: the Potency result in [1], in assay [15], in assay [2], in assay [18], in assay [3] and in assay [4] was “inactive” in each case. Further, the Potency result in [7], in assay [8], in [10], in [11] and in [13] was “inactive” throughout. Besides, the compound was called inactive in assay [19], in [5], in assay [6] and in assay [14].

As to `Oc1c(Cl)c(Cl)c(Cl)c(Cl)c1Cl`, the Potency result in [1], in [4], in [17], in assay [8], in assay [10] and in [11] was “inactive” throughout. The Potency entry in [13] was “inactive”. Besides, the result in assay [19], in assay [5], in assay [6] and in [14] was inactive. In [12], the Potency was 54.5 µM (active).

For the compound `C[C@]12CCC(=O)C(O)=C1CC[C@@H]1[C@@H]2CC[C@]2(C)C(=O)CC[C@@H]12`, the Potency result in assay [1], in [2], in assay [3], in assay [4], in assay [7] and in assay [8] was “inactive” each time. Besides, the Potency entry in assay [10], in [11] and in assay [13] was “inactive” in each case. Further, the call in assay [5], in [6], in assay [9] and in assay [14] was inactive. In addition, the Potency in assay [12] was 27.3 µM (active) and inactive.

Take `CCC(C)c1ccc(O)cc1` (stereo not drawn): the Potency entry in [1], in assay [2], in assay [18], in assay [3], in [4] and in [7] was “inactive” each time. The Potency entry in [17], in assay [8], in assay [10], in assay [11], in [12] and in assay [13] was “inactive” throughout. Moreover, the result in [19], in assay [9] and in assay [14] was inactive.

Take `C=C(C)[C@H]1Cc2c(ccc3c2O[C@@H]2COc4cc(OC)c(OC)cc4[C@@H]2C3=O)O1`: the Potency entry in [1], in assay [15], in assay [3], in assay [4], in assay [8] and in [10] was “inactive” throughout. Moreover, the Potency entry in assay [11] and in assay [13] was “inactive” each time. Besides, the Potency was 4.9 µM (active) and inactive in [16]; 0.75 µM (active) in assay [18]; 34.8 nM (active) and 770 nM (active) and 10.6 nM (active) in [12]. In addition, the compound was called inactive in [19], in assay [9] and in assay [14].

As to `C[C@]12CCC(=O)C[C@@H]1CC[C@@H]1[C@@H]2CC[C@]2(C)[C@@H](O)CC[C@@H]12`, the Potency result in assay [1], in assay [3], in assay [7], in [17], in assay [8] and in assay [10] was “inactive” in each case. The Potency entry in assay [11] and in assay [13] was “inactive” throughout. Also, the compound was classed as inactive in assay [9].

Take `Nn1cnnc1`: the Potency result in [1], in assay [15], in assay [2], in assay [16], in assay [3] and in assay [4] was “inactive” in each case. Moreover, the Potency result in [7], in [17], in assay [8], in assay [10], in assay [11] and in assay [12] was “inactive” each time. Besides, in assay [13], the Potency result is “inactive”. Also, the compound was called inactive in assay [5], in assay [6], in [9] and in [14].

In the case of `N#CC(Br)Br`, the Potency entry in [1], in assay [15], in assay [2], in assay [16], in assay [18] and in assay [4] was “inactive” throughout. Besides, the Potency result in assay [7], in [8], in [10], in assay [11], in assay [12] and in assay [13] was “inactive” throughout. Further, the outcome in assay [19], in assay [9] and in assay [14] was inactive.

As for `S=C1NCCN1`, the Potency entry in assay [1], in assay [2], in [4], in assay [7], in assay [17] and in assay [8] was “inactive” each time. Moreover, the Potency entry in [10], in [11], in [12] and in assay [13] was “inactive” in each case. Besides, the result in assay [5], in assay [6], in assay [9] and in [14] was inactive.

For the compound `CC1(C)C(C=C(Cl)Cl)C1C(=O)OC(C#N)c1cccc(Oc2ccccc2)c1` (stereo not drawn), the Potency entry in assay [1], in [2], in assay [3], in assay [4], in assay [7] and in assay [8] was “inactive” in each case. In addition, the Potency result in assay [10], in assay [11], in [12] and in assay [13] was “inactive” each time. Also, the outcome in [5], in [6], in [9] and in assay [14] was inactive.
